Measurements taken from the supplement of paper PMC11732987, “Enantioselective OTUD7B fragment discovery through chemoproteomics screening and high-throughput optimisation” (Communications Chemistry, 2025).

How the values were obtained:
Test in all cases: log2 ratio of Biotin-Ahx-Ub-VS probe labelling (fragment/DMSO); higher = less target engagement (more negative = stronger competition), active = hit call of the paper (q ≤ 0.05, log2 ratio ≤ -1)
Conditions in all cases: compound concentration: 200 uM; treatment time: 3 h
USP34 = USP34 (UniProt Q70CQ2)
Procedure, shortened: (§1)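 Triplicate samples of HEK293T lysate, 495 µg each, received fragment at 200 µM or vehicle for 3 h, followed by Biotin-Ahx-Ub-VS (0.5 µM final) for 1 h. After NeutrAvidin enrichment of labelled DUBs and LysC/trypsin digestion, peptides were run by diaPASEF LC-MS/MS. The values are average log2 fragment/vehicle ratios from global-median-normalised Spectronaut label-free quantities, tested by unpaired t-test on proteins having ≥2 unique peptides.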

USP36 = biological target: T1, USP36 (UniProt Q9P275)
T1 sequence (whole entry): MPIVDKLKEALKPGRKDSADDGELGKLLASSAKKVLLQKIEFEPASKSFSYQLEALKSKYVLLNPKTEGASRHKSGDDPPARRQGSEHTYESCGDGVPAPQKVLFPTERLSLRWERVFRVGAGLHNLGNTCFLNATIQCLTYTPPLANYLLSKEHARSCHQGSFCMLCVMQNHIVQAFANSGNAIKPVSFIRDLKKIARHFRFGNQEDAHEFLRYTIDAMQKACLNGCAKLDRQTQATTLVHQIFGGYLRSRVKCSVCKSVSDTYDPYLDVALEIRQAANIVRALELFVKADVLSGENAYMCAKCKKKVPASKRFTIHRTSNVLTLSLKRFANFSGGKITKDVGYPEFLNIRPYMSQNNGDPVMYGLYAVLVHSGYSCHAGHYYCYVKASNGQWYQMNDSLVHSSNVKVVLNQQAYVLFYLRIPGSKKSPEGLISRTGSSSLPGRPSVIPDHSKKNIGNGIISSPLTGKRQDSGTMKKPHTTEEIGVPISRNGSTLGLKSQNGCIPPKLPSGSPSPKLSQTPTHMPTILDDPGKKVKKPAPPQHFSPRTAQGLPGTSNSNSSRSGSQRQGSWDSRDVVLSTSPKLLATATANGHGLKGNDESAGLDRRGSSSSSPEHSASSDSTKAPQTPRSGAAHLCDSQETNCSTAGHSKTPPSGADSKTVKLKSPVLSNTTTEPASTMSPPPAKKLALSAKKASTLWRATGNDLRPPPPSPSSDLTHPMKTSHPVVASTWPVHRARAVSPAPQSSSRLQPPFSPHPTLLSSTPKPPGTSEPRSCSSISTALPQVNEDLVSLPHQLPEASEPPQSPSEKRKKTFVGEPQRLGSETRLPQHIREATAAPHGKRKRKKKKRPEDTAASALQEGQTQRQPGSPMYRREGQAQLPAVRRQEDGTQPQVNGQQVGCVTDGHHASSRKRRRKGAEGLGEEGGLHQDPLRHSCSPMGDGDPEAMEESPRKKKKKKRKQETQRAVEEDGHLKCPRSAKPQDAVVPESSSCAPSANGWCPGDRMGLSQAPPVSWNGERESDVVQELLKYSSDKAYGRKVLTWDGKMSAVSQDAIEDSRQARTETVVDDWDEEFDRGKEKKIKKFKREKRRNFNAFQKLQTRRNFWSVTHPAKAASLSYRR
Procedure, shortened: as §1

USP38 = biological target: T2, USP38 (UniProt Q8NB14)
T2 sequence (whole entry): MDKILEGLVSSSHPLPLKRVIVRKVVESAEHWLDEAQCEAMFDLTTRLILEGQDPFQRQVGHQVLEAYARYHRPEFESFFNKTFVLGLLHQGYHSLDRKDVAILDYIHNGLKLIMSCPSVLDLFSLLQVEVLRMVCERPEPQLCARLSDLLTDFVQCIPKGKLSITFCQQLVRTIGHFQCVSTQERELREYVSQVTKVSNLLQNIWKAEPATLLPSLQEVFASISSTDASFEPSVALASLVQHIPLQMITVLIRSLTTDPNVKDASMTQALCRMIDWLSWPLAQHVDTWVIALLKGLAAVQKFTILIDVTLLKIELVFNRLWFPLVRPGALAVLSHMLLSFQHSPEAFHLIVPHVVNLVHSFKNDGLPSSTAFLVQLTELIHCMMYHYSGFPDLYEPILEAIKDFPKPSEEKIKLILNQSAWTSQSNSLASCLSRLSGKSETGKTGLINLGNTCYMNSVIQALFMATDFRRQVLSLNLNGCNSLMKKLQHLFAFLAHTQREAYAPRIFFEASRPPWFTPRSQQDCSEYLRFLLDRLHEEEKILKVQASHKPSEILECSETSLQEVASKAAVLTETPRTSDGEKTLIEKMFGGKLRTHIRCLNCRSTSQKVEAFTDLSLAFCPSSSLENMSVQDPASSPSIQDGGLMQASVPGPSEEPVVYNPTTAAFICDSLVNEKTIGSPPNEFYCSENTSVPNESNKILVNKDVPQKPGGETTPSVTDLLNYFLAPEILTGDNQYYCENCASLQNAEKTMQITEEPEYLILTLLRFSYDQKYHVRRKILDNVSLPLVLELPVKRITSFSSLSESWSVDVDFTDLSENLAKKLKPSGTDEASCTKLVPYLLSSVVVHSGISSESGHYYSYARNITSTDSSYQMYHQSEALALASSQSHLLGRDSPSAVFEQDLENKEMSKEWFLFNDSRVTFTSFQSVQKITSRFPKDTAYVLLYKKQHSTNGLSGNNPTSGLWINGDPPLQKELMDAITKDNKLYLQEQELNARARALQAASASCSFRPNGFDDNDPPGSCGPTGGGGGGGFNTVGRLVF
Procedure, shortened: as §1

USP39 = biological target: T3, USP39 (UniProt Q53GS9)
T3 sequence (whole entry): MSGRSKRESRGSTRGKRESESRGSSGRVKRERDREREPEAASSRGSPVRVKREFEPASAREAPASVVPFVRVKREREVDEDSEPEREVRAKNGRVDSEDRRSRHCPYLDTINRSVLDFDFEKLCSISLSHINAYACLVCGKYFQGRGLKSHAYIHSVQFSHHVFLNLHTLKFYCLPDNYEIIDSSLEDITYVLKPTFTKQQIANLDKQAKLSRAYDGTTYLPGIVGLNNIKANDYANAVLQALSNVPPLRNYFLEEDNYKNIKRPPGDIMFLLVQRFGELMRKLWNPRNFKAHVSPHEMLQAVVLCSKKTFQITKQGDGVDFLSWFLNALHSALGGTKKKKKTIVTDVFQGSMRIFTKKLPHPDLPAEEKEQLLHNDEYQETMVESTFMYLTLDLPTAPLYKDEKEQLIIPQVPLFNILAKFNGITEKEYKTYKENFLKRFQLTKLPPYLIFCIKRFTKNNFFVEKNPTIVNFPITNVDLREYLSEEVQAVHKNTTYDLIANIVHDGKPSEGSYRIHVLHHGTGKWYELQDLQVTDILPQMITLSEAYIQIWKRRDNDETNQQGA
Procedure, shortened: as §1

USP4 = biological target: T4, USP4 (UniProt Q13107)
T4 sequence (whole entry): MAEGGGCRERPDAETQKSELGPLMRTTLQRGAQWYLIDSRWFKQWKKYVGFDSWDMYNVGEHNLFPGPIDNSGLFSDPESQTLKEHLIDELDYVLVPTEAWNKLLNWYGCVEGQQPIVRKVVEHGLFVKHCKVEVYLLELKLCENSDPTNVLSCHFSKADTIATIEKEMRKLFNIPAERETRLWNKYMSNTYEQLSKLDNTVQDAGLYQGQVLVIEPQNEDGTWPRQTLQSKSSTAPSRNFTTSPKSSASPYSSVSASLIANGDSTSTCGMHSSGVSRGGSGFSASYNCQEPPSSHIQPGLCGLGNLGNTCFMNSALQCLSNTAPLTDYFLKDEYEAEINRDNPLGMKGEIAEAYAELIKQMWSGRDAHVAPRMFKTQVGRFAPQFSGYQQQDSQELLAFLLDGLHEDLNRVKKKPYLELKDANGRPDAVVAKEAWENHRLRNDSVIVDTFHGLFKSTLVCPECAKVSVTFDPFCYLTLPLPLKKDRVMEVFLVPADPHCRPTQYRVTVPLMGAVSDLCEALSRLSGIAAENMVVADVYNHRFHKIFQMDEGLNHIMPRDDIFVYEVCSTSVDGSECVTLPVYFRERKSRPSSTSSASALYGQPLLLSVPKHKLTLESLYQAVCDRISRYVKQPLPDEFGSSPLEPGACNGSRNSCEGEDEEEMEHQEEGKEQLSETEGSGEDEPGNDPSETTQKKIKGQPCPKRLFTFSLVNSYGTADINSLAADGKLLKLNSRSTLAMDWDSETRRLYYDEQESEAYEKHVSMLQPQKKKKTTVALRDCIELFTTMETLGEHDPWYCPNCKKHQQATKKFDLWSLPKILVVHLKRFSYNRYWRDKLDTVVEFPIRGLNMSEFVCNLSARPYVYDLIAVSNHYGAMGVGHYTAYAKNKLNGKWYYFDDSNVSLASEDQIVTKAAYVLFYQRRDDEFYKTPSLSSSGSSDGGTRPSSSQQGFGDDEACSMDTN
Procedure, shortened: as §1

Measured: log2 ratio of Biotin-Ahx-Ub-VS probe labelling

Chain of USP34 (Q70CQ2 whole entry, the tested form may be a part): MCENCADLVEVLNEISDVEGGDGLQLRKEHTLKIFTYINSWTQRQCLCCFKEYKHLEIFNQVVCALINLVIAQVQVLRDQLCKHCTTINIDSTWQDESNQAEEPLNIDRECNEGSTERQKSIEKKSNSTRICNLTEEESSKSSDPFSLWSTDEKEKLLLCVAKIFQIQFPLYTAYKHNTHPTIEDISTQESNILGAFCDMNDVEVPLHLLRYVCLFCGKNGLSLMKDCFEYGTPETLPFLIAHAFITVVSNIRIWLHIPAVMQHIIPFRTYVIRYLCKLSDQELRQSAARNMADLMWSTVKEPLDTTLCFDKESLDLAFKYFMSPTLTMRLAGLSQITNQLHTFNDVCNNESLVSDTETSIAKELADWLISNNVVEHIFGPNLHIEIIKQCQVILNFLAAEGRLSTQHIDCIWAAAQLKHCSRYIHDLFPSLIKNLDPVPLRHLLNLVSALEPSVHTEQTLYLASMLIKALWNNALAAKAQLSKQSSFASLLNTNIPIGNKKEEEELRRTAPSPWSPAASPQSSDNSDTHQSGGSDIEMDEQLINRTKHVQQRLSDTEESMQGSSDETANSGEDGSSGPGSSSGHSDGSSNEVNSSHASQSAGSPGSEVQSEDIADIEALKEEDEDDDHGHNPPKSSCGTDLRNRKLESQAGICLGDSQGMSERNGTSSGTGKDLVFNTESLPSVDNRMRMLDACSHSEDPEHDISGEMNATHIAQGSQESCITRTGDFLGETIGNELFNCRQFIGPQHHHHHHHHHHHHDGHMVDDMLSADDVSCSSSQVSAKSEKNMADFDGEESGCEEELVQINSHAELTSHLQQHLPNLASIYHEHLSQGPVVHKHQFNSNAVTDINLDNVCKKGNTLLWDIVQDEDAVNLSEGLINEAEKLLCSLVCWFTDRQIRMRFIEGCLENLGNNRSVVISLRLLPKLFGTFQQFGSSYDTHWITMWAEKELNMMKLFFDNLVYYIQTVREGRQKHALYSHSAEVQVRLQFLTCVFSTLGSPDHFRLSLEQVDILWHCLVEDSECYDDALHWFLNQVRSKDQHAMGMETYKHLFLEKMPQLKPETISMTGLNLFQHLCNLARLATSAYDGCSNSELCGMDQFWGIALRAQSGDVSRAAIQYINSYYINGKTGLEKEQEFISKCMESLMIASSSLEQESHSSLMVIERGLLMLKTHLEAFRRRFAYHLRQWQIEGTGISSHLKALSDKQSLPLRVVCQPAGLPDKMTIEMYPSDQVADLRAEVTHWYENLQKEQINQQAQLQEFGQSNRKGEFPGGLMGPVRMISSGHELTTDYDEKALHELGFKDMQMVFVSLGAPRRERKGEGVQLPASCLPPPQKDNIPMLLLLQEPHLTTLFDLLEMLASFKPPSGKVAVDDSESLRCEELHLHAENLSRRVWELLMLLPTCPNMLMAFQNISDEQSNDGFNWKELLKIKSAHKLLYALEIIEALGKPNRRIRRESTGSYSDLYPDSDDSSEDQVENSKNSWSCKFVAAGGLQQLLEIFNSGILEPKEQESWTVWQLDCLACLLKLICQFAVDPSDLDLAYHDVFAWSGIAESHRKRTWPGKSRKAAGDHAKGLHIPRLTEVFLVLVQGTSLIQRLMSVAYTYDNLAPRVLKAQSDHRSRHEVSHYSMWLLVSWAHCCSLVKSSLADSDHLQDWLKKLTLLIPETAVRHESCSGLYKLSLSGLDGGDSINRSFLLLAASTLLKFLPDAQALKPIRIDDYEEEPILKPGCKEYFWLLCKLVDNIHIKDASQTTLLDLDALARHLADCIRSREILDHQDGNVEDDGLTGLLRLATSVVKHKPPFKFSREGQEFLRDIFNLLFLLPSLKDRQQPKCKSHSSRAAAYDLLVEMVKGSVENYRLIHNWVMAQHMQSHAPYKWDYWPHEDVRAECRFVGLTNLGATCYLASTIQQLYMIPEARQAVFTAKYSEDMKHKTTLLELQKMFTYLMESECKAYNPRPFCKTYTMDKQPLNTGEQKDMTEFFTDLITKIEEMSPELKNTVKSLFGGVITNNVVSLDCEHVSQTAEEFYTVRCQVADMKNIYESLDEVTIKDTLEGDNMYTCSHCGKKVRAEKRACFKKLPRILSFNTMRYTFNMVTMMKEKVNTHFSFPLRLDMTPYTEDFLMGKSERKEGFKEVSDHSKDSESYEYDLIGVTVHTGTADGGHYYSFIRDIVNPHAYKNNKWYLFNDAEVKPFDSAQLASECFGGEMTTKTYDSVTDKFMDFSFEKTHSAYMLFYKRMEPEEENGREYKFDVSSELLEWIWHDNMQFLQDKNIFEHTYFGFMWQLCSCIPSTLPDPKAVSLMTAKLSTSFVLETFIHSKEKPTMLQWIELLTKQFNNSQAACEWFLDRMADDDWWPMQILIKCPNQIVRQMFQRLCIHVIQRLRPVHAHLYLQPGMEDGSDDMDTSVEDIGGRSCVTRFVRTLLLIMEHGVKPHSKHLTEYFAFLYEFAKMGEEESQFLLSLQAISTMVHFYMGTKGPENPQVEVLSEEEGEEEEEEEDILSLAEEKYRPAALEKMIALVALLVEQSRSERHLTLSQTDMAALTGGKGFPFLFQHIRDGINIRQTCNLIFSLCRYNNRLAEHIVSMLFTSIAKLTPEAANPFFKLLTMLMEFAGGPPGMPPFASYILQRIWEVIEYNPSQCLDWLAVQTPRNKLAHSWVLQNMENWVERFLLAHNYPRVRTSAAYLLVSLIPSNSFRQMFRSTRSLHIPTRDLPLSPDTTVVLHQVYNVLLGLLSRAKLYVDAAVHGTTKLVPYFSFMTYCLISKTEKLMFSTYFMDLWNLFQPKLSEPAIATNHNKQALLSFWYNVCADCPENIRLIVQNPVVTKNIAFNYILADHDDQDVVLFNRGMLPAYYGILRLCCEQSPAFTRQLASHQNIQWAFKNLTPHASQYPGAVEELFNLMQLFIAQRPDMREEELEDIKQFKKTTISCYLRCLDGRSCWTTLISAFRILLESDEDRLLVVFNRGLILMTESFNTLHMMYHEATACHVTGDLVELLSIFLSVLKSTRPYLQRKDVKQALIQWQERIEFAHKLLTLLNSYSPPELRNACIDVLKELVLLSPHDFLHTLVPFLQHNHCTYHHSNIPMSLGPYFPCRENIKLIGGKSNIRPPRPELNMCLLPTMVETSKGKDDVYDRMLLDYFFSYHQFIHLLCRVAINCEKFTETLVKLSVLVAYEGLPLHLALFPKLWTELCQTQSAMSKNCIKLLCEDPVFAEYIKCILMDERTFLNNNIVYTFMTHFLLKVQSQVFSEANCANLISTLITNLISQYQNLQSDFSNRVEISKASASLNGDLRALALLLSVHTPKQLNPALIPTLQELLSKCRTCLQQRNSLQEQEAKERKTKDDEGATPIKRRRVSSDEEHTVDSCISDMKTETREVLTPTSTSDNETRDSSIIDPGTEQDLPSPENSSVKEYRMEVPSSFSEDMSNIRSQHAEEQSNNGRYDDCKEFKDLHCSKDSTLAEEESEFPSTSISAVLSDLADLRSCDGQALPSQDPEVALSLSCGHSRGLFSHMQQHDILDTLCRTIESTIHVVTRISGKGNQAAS

CCN1C(=O)C2CN(C(=O)CCl)CCN2C1=O (stereo not given)
inactive: USP34 0.053 | USP36 -0.271 | USP38 -0.0595 | USP39 -0.0577 | USP4 0.0781
